Experimental data: PubChem BioAssay AID1946 (Johns Hopkins Ion Channel Center, 2009)
Hit rate of the full screen: of about 2,400 compounds, about 180 (7.5%) were called active. The entries come from a sample that favours actives as a whole. A number with no mark means an inactive call.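 The calls were made as follows: active = readout below zero, meaning a drop past 3 SD under the dofetilide-free negative control mean; inactive = the rest.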

Molecular target: Potassium voltage-gated channel subfamily KQT member 2 (Rattus norvegicus) (UniProt O88943)
Sequence (O88943 whole entry, looked up): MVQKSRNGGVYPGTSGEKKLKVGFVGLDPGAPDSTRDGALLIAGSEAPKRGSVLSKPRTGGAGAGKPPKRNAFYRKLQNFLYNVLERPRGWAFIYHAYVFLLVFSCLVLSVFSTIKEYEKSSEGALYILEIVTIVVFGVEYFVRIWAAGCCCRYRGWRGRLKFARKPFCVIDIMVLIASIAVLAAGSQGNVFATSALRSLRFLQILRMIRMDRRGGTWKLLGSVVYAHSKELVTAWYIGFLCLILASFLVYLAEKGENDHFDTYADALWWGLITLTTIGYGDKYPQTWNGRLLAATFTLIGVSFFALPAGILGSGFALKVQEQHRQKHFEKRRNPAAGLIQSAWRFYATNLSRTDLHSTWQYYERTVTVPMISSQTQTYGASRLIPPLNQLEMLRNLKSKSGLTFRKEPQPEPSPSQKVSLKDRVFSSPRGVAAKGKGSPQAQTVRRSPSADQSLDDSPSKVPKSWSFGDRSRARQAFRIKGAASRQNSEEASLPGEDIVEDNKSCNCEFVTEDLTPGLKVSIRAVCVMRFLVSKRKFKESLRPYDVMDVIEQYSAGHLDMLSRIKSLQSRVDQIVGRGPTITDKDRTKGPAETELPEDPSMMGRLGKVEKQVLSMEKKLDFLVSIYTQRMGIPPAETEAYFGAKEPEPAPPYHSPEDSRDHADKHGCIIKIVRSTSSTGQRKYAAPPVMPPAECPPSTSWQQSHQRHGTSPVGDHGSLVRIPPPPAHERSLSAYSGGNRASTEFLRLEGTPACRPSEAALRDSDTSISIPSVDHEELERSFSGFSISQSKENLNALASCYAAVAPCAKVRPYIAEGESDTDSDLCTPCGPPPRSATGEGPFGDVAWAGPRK
Experiment: rat KCNQ2 channel inhibition by compounds alone, confirmation, counter-screen for hERG block protector project, cell-based, CHO, FluxOR thallium flux (AID 1946)
Details: CHO-KCNQ2 cells, FluxOR thallium flux fluorescence; at 10 µM; hits give low values; zero marks the 3-SD hit cutoff

With `CC(C)(C)OC(=O)NCCCC(CCCNC(=O)OC(C)(C)C)C(=O)O` the activity change vs negative control was -1.1% (active).
For `Cc1ccc(/C=C(\NC(=O)c2ccccc2)C(=O)N2CCCCC2)cc1`, the activity change vs negative control was -1.3% (active).
For `COC(=O)c1ccc(NC(=O)COC(=O)C2CC(=O)N(Cc3ccccc3)C2)cc1` (stereo unspecified), the activity change vs negative control was -5.2% (active).
In the case of `Cc1ccccc1C(=O)c1cn[nH]c1-c1ccccc1O`, the activity change vs negative control is reported as -4.7% (active).
For `Cn1nnnc1SCC(=O)NC1CCCc2ccccc21` (stereo unspecified), the activity change vs negative control was -7.8% (active).
With `Cc1cccc(OCC(=O)NC2CCCc3ccccc32)c1C` (stereo unspecified) the activity change vs negative control was -10.6% (active).

Point of comparison: `Cn1c(=S)[nH]c2scc(-c3cccs3)c2c1=O`, activity change vs negative control 93.4%. Against it:
- Cc1c(C)c2ccc(OCC(=O)N[C@@H](Cc3ccccc3)C(=O)O)cc2oc1=O — lower, 11.8%
- O=C(NC(=S)Nc1ccccc1Cl)c1ccco1 — lower, 32.3%
- O=C(CCC1CCCC1)NNC(=O)c1cccc(Cl)c1 — lower, 39.5%
- CCc1ccc(C(C)NC(=O)C2CCCC2)cc1 (stereo unspecified) — lower, 42.6%
- CCCCCn1c(=S)[nH]c2ncccc2c1=O — lower, 48.4%
- O=C(NC(=S)N1CCN(c2ccccc2)CC1)c1ccccc1 — lower, 33.2%
- CC(C)(C)c1ccc(C(=O)NC(=S)N2CCCCCC2)cc1 — lower, 40.6%
- CCCCOc1ccc(-c2c(C#N)c(N)[nH]c(=S)c2C#N)cc1 — lower, 21.3%
- O=c1oc2ccccc2c(Cl)c1CN1CCCCC1 — lower, 32.3%
- C=CCn1c(=S)[nH]c2ccc(Br)cc2c1=O — lower, 40.2%
- O=C(COC(=O)C1CCC(=O)N1)Nc1ccc(Oc2ccccc2)cc1 (stereo unspecified) — lower, 10.5%
- COc1ccc(N2CC(C(=O)OCC(=O)Nc3ccccc3C)CC2=O)cc1 (stereo unspecified) — lower, 9%
- COC(=O)c1c(NS(=O)(=O)Cc2ccccc2)sc2c1CCCC2 — lower, 56.6%
- Cc1ccc(C(=O)c2ccccc2C(=O)O)c(O)c1 — lower, 6.4%
- Cc1ccccc1C(=O)Nc1nc(=S)ss1 — lower, 82.2%
- COc1ccc(C(=O)CC(=O)C(=O)Nc2ccccc2C(F)(F)F)cc1 — lower, 36.8%
- CCOC(=O)N1CCC(N2C(=O)c3ccccc3C2Nc2cccnc2)CC1 (stereo unspecified) — lower, 27.6%
- CCOc1ccc(C(C)NC(=S)NC2CCCCC2)cc1 (stereo unspecified) — lower, 40.9%
- Fc1cccc2sc(Nc3nc4c(F)cccc4s3)nc12 — lower, 30.2%
- Cc1ccc(-c2csc3nc[nH]c(=S)c23)cc1 — lower, 62.4%
- Cn1nnnc1SCC(=O)Nc1ccccn1 — lower, 8.7%
- O=C(NC(=S)NC1CCCc2ccccc21)c1ccco1 (stereo unspecified) — lower, 28.4%
- CCOc1ccc(NC(=O)CS(=O)CC(=O)NC2CCCc3ccccc32)cc1 (stereo unspecified) — lower, 8.3%
- CCn1nnnc1SCC(=O)N1c2ccccc2Sc2ccccc21 — lower, 5.3%
